# Reference: the OligoGym collection
# Target: PPIL1
# Experiment: pooled miR-30 sensor sort-seq; sequence = guide strand
# Conditions: shRNA
row,Sequence,sensor-assay potency score (higher = more potent)
1,TTAGCATTACATGTCATTCTAT,-0.539
2,TTCACGTCGTCCACAGGGCGGT,-0.967
3,TTACATGTCATTCTATGTCATC,-1.08
4,TAAAATGTACTTCCATCTCTAA,-0.493
5,TATGTCATCTAGAAGCTGGTTC,0.329
6,TAGATAGATGCACCACCTCGAC,-1.34
7,TAGCATTACATGTCATTCTATG,-0.73
8,TAGATGCACCACCTCGACCTGT,-1.02
9,TGTAGTAACCTCGACGAGCCAA,-0.207
10,TTGGATCATGAAGTCTTTGATA,-1.36
11,TTCTGTGGAATTTTGTGCCATT,-0.861
12,TTCTATGTCATCTAGAAGCTGG,0.291

# Target: PPM1D
# Experiment: as above
# Conditions: shRNA
row,Sequence,sensor-assay potency score (higher = more potent)
1,TAACAGAGTTCTTTCGCTGTGA,0.0976
2,TTTCTTTAAACATTTAGCCCTA,-0.501
3,TTGGACTCTTCTAATGTCCTTT,-0.026
4,TTTAACAGAGTTCTTTCGCTGT,0.0988
5,TATAATATACTTGTGCTTCTGA,0.584
6,TTTTACAGCAACTTATACCCTA,0.379
7,TTCGATTCGTTCTCTTTCCTTG,0.00604
8,TTGAGTAACGTCCTCCATGTAC,-0.62
9,TTTACAGCAACTTATACCCTAA,-0.288
10,TATACTTGTGCTTCTGAGGGTC,0.801
11,TTTTTTCTCCTCTTGGTCCTGG,0.387
12,TTGAGGGTATGACTACACCTTG,-1.21
